Data on 40 compounds can be found in PubChem BioAssay (Tox21).

Results filed as inconclusive are left out. Entries that show only a call come without a potency. The source made the active and inactive calls. Calls follow the shape of the dose curve; as a rule, active = well fitted activation curve with a large enough effect in the signal ratio in the repeat runs (not every such curve was filed as active); inconclusive = weak or mixed curves; inactive = flat fitted curve, though single readings scatter; the % refers to the signal ratio.

The assay can be described thus: p53 small molecule agonists, cell-based qHTS assay (AID 1963582). As to conditions: HCT-116 p53RE-bla reporter, beta-lactamase FRET ratio, 16 h; series mostly up to 66 µM. The source says: National Center for Advancing Translational Sciences [NCATS]
Division of Preclinical Innovation [DPI]
U.S. Environmental Protection Agency [EPA]
National Institutes of Environmental Health Sciences [NIEHS]
National Toxicology Program [NTP]
U.S. Food and Drug Administration [FDA]
p53, a tumor suppressor protein, is activated following cellular insult, including DNA damage and other cellular stresses. The activation of p53 regulates cell fate by inducing DNA repair, cell cycle arrest, apoptosis, or cellular senescence. The activation of p53, therefore, is a good indicator of DNA damage and other cellular stresses. […] The activation of the reporter gene under culture conditions can be detected by fluorescence intensity. This cell line was used to screen the Tox21 10K compound library in a 1536-well plate format and to identify agonists that activate the p53 signaling pathway.
Tox21 Assay Protocol Summary:
The p53RE-bla cells were dispensed at 4,000 cells/5 ul/well in 1536-well black wall/clear bottom plates using a Multidrop dispenser. After the assay plates were incubated at a 37 C/5% CO2 incubator for 5 hours, 23 nL of compounds dissolved in DMSO, positive controls or DMSO only was transferred to the assay plate by a pin tool. The plates were incubated at 37 C for 16 hours. After 1 uL of LiveBLAzerTM B/G FRET substrate was added using a Flying Reagent Dispenser, the plates were incubated at room temperature for 2 hours, and fluorescence intensity was measured by an Envision plate reader.
Background: qHTS replaces the single test concentration by a dilution series.
Consider `N#CC(c1ccccc1)c1ccccc1`, for which the Potency result is “inactive”.

For the compound `CCCCCCCCCCCCCCCCn1cc[n+](C)c1`, the Potency result was “inactive”.

Take `O=C1C(Cl)=C(Cl)C(=O)c2ccccc21`: the Potency result was “inactive”.

As for `CC(=O)CC(c1ccc(Cl)cc1)c1c(O)c2ccccc2oc1=O` (stereo not given), the Potency entry was “inactive”.

Take `C[C@]12CC[C@H]3[C@@H](CCC4=CC(=O)CC[C@@H]43)[C@@H]1CC[C@@H]2O`: the Potency entry is “inactive”.

Turning to `Nc1ccc(Cl)cc1N`, the Potency entry is “inactive”.

Turning to `Cc1cnc(C2=NC(C)(C(C)C)C(=O)N2)c(C(=O)O)c1` (stereo not given), the Potency result is “inactive”.

Consider `CC(C)OC(=O)Nc1cccc(Cl)c1`, for which the Potency result is “inactive”.

`COC(=O)NC(=S)Nc1ccccc1NC(=S)NC(=O)OC`: the Potency entry is “inactive”.

On to `N#CN=C(N)N`, for which the Potency result was “inactive”.

`O=P(Cl)(Cl)Cl`: the Potency result is “inactive”.

Regarding `O=[N+]([O-])c1cccc(O)c1`, the Potency entry is “inactive”.

For `CN(C)CCc1ccc(O)cc1`, the Potency result was “inactive”.

Take `CC1OC(C)OC(C)O1` (stereo not given): the Potency entry is “inactive”.

With `Nc1ccc(Cc2ccc(N)cc2)cc1`, the Potency result was “inactive”.

On to `CCCCCCCCSC(=O)Oc1cc(Cl)nnc1-c1ccccc1`, for which the Potency entry was “inactive”.

Turning to `CCC(C)(C)c1ccc(O)cc1`, the Potency entry was “inactive”.

With `O=C(CCN1CC1)OCC(CO)(COC(=O)CCN1CC1)COC(=O)CCN1CC1`, the Potency result was “inactive”.

In the case of `CC(C=O)Cc1ccc2c(c1)OCO2` (stereo not given), the Potency entry was “inactive”.

Regarding `COc1ccccc1OC`, the Potency result was “inactive”.

`CCOP(=S)(OCC)OP(=S)(OCC)OCC`: the Potency result is “inactive”.

On to `Nc1ccc(Br)cc1`, for which the Potency entry was “inactive”.

`O=C(Cl)C(Cl)Cl`: the Potency result is “inactive”.

As for `Nc1ccc(Cl)cc1`, the Potency entry is “inactive”.

As to `O=Cc1ccco1`, the Potency entry was “inactive”.

For the compound `O=C(Cl)OCCOCCOC(=O)Cl`, the Potency entry is “inactive”.

On to `Cl/C=C\C[N+]12CN3CN(CN(C3)C1)C2`, for which the Potency result is “inactive”.

Regarding `C1CC2OC2CC1C1CO1` (stereo not given), the Potency result is “inactive”.

In the case of `CCOP(=S)(OCC)O/N=C(\C#N)c1ccccc1`, the Potency entry was “inactive”.

With `CC(Cl)CCl` (stereo not given), the Potency entry was “inactive”.

As to `COP(=S)(OC)Oc1cc(Cl)c(Cl)cc1Cl`, the Potency entry was “inactive”.

For the compound `COc1ccc(N)cc1`, the Potency result was “inactive”.

Turning to `CC(C)c1ccc(O)cc1`, the Potency entry is “inactive”.

With `Cc1ccc([N+](=O)[O-])cc1`, the Potency entry was “inactive”.

With `O=C(CBr)c1ccc(O)cc1`, the Potency entry was “inactive”.

On to `CC(C)(C)C(=O)Cl`, for which the Potency result is “inactive”.

Turning to `COC(=O)C(Cl)C(=O)OC`, the Potency result was “inactive”.

Take `Nc1cnn(-c2ccccc2)c(=O)c1Cl`: the Potency entry was “inactive”.

Take `CC[N+]1(CC)CCC(OC(=O)C(O)(c2ccccc2)c2ccccc2)C1` (stereo not given): the Potency result is “inactive”.

Turning to `O=C1CCCO1`, the Potency entry was “inactive”.
